# Only some compounds are listed: those with a hit (about 3.3% of all), similar ones and a draw of the others.
# D3 ag: activates the human D3 dopamine receptor; P35462; D3R DiscoveRx beta-arrestin cells, luminescence, 90 min; max activation, %; hit rate 0.58% among 410,000; AID 652048; in the data active means max activation above about 30%; further: 0% is about no effect
#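 Cells at 1500/well, incubated overnight, then treated with pinned compounds (dopamine as control) for 90 min at 37 degrees C. DiscoveRx reagent added for 30 - 60 minutes at room temperature; luminescence read.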
# PI4K2A inh: blocks human PI4K2A kinase activity; activity change, negative = inhibition, % at 76.9 µM; AID 1346378; hit rate 0.13% among 420,000; Q9BTU6; purified PI4K2A, ADP-Glo luminescence, 1 h; hits give low values; in the data active means activity change below about -50%; inconclusive means mostly about -30% to -49%;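 further: -100% = wells without enzyme as full effect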
#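 Compounds are screened against recombinant PI4K2A using PI as substrate and ATP, the latter dispensed at 300 microM. Reactions run one hour at ambient temperature before ADP-Glo detection; full inhibition defined by wells lacking enzyme.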
# D3 antag: D3 dopamine receptor (human) antagonism; D3R cells, DiscoveRx beta-arrestin luminescence, antagonist mode; hits give low values; hit rate 2.5% among 360,000; max response, negative = inhibition, %; P35462; in the data active means max response below about -50%; inconclusive means no clear call, values can overlap the other calls; further: on the % scale 0 is the no-effect control and ±100 the full control effect
#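 Cells plated overnight at 1500 cells/well, then exposed to library compounds with dopamine controls for 90 minutes at 37 degrees C. DiscoveRx reagent added for 30–60 minutes at room temperature; luminescence read, quantitative HTS format.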
# PI5P4K alpha inh: inhibitors of human PI5P4K alpha. max response, %. P48426. PI5P4Kalpha enzyme, ADP-Glo luminescence, 60 min; hits give low values. hit rate 1.2% among 330,000; active means max response of -50% or lower; inconclusive means between -30% and -50%; inactive means -30% or higher; further: value at the top dose of about 77 µM; on the % scale 0 is the no-effect control and ±100 the full control effect
# Target sequence (P48426 whole entry, looked up): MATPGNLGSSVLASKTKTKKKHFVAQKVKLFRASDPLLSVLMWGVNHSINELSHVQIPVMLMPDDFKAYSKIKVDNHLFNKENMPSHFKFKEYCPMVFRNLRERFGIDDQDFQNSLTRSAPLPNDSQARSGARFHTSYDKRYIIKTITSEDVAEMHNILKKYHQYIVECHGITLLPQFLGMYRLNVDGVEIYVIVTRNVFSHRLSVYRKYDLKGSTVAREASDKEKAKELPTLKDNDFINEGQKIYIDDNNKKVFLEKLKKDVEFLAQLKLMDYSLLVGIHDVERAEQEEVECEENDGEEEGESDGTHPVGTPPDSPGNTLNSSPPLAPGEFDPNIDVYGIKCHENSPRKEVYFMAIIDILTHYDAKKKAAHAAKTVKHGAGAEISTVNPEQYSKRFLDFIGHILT
#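 Reactions run in 0.038 M HEPES pH 7.4, 0.28 mM EGTA, 0.1% CHAPS and 5% DMSO, with PI5P4Kalpha, substrate, compound and 5 microM ATP final, one hour at room temperature. Readout is ADP-Glo luminescence.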
# LDHA block: blocks human lactate dehydrogenase A; P00338; purified LDHA, NADH/diaphorase-resazurin fluorescence; hits give low values; activity change, % (values are at about 110 or 230 µM); hit rate 0.15% among 480,000; AID 1347041; in the data active means activity change below about -30%; inconclusive means mostly about -25% to -30%;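 further: plate controls were DMSO wells for no effect and wells without enzyme for full effect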
#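 Human LDH5 (2 nM) was incubated with 0.06 mM NADH and 0.2 mM pyruvate for 5 min at room temperature in Tris pH 7.4. Remaining NADH was coupled through diaphorase/resazurin, and resorufin fluorescence was read at 0 and 20 min.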
# Active calls of the source: *; ? = inconclusive; . = no result shown; ! = not active in a repeat.
SMILES,D3 ag,PI4K2A inh,D3 antag,PI5P4K alpha inh,LDHA block
CC(=O)C1=C(C)OC(=O)C1(NC(=O)c1ccc(C)cc1)C(F)(F)F (configuration not stated),.,.,.,.,-4
Oc1c(CN2CCN(c3ccccn3)CC2)cc(Cl)c2cccnc12,-49,-24,-128*,0,16
COc1ccc(C2=NN(C(=O)c3cccs3)C(O)(C(F)(F)F)C2)cc1 (configuration not stated),16,2,19,10,1
O=C(COC(=O)c1cc(=O)c2ccccc2o1)Nc1ccc(F)cc1F,.,.,.,.,-4
O=C(Nc1cccc(-c2nc3cc(Cl)ccc3o2)c1)C(F)(F)F,.,.,.,.,-1
CCOc1cc(C2CC(=O)N3CN(C4CCCCC4)CSC3=C2C#N)ccc1O (configuration not stated),4,-9,-16,-60*,13
O=C(O)CCC(=O)c1ccc2c(c1)OCCO2,4,2,-25,-7,3
CCCn1c2ccc(F)cc2c2nnc(SCCN(CC)CC)nc21,-26,1,.,.,0
Cc1ccccc1Nc1nnc(SCc2cc(=O)n3ccsc3n2)s1,46*,-5,4,.,6
CCNC(=O)C1(C)CCCN(CCOc2ccc(OC)cc2)C1 (configuration not stated),-3,-3,-21,-3,-12
CC1(C)CC(=O)C2=C(C1)OC(N)=C(C#N)C2c1ccc(OC(=O)c2ccccc2)cc1 (configuration not stated),.,.,.,.,2
CCN1C(=O)COc2ccc(NC(=O)c3cc(=O)c4cc(Cl)ccc4o3)cc21,.,.,.,.,-24
CCOC(=O)c1nnc(-c2cccs2)nc1Oc1ccc(Cl)cc1,1,-5,-67*,4,-1
Cc1cccc(CS(=O)(=O)c2ncc(Cl)c(C(=O)Nc3c(C)cccc3C)n2)c1,-24,-5,-100*,-6,2
FC(F)(F)c1cnc(NNC(=S)Nc2ccc(Cl)cc2)c(Cl)c1,-12,5,-64*,-10,-5
CC1([N+](=O)[O-])COC2(OC1)C(=O)Nc1ccccc12 (configuration not stated),-11,1,0,5,-2
Cn1c(CCCNC(=O)c2ccco2)nc2ccccc21,-4,1,6,-70*,0
CC1(C)CC(=O)C=C(Nc2ccc(O)c(C(=O)O)c2)C1,-5,-10,6,-94*,6
S=C(Nc1ccc(N2CCOCC2)cc1)Nc1ccc2nc(-c3ccco3)c(-c3ccco3)nc2c1,0,?,-5,-78*,17
O=C(O)c1ccc(F)cc1I,.,.,.,.,-6
COc1ccc(/C=C2/C(=O)N(Cc3ccccc3)N=C2C)cc1,-3,-10,-9,10,3
CCOC(=O)c1cnc2ccc(OC)cc2c1Nc1ccc2c(c1)OCCO2,0,2,-70*,4,5
Cc1ccc(SC[C@H](c2ccccc2)N2CCN(CCc3ccccc3)CCC2=O)cc1,-51,-1,-17,-1,1
COc1cc2c(C(=O)NCCCN3CCN(c4cccc(Cl)c4)CC3)cn(C)c(=O)c2cc1OC,31*,-4,-56*,0,-2
O=C1CC(SC(=S)C2CCCC2=O)C(=O)N1 (configuration not stated),-14,-11,-15,-80*,5
SMILES,D3 ag,PI4K2A inh,D3 antag,PI5P4K alpha inh,LDHA block
CCOC(=O)c1sc(NC(=O)CCCC(=O)O)c(C#N)c1C,.,.,.,.,12
CN(c1ccc(C(=O)N2CCOCC2)cc1[N+](=O)[O-])C1CCCCC1,1,-1,-60*,.,-9
N#Cc1c(SCC(=O)O)nc2c(c1-c1cccs1)CCCC2,.,.,.,.,1
O=C(NCCN1CCN(c2ccccc2F)CC1)c1ccc2nc3ccccc3c(=O)n2c1,3,0,-58*,1,-2
O=C(O)c1ccc2c(c1)C(=O)N(C(Cc1ccc(O)cc1)C(=O)O)C2=O (configuration not stated),-2,4,-70*,-9,-8
COCCCNc1ncnc2c1sc1nc(-c3ccco3)c3c(c12)CC(C)(C)OC3,60*,-4,12,-1,11
Cc1ccc(-c2cc(C(=O)OCC(=O)NCCc3ccccc3)c3ccccc3n2)o1,.,.,.,.,5
Cc1ccc(Nc2nc(N/N=C/c3c[nH]c4ccccc34)nc(N3CCOCC3)n2)cc1,-15,-2,-21,-19,-6
Cc1ccc(S(=O)(=O)Cc2nc(-c3ccc(C(=O)NC4CCCC4)cc3)oc2C)cc1,.,.,.,.,-4
c1ccc(C(CNCC2CC2)N2CCCC2)cc1 (configuration not stated),.,.,.,.,15
CCOC(=O)c1c(NC(=O)CSc2nnc(N)s2)sc(C)c1-c1ccc(C)cc1,43*,-4,68,-22,0
Cc1nc2c(nc1C)C(=O)c1ccccc1C2=O,0,-56*,5,0,5
CCN(CC)c1ccc(C(=C2C=CC(=[N+](CC)CC)C=C2)c2ccc(S(=O)(=O)O)cc2S(=O)(=O)[O-])cc1,-15,-56*,-8,-57*,5
O=C(CNS(=O)(=O)c1c(Cl)cccc1Cl)OCC(=O)c1ccc[nH]1,-3,-6,15,-51*,1
Cc1occc1-c1nnc(SCC(=O)Nc2nc3ccccc3s2)o1,24,0,-103*,.,-6
CC(C)=N/N=C1/NC(=O)C(c2ccc(Cl)cc2)S1 (configuration not stated),-9,6,-96*,0,-2
Clc1ccc(N=c2ssnc2Cl)cc1,1,12,41,.,-6
CCOc1ccccc1N1CCN(CC(O)COC2CCCc3ccccc32)CC1 (configuration not stated),-22,4,-89*,-4,0
O=C(Nc1ccc(C2=CN(Cc3ccccc3)CCC2=O)cc1)OCc1ccccc1,52*,-4,31,0,-3
CCCN1CCC(C(=O)NC(c2ccc(F)cc2)c2ncccc2C)CC1 (configuration not stated),-10,1,-57*,-1,-5
O=c1c2c([nH]c3ccccc13)CCCC2,5,3,-23,0,-3
Cc1cccc(C(=O)CC(=O)c2cc(Cl)ccc2O)c1,0,1,-79*,-2,-1
Nc1cc2[nH]c(=O)c3ccccc3c2cc1[N+](=O)[O-],-7,2,1,-4,-5
Cc1nc(C(F)(F)F)c(C(=O)N/N=C(\N)c2ccccn2)s1,-4,1,-52*,0,11
CC1(C)CC(=O)C(C(C2=C(O)CC(C)(C)CC2=O)c2ccc(Br)s2)C(=O)C1 (configuration not stated),-1,?,1,-80*,1
Cc1ccccc1-n1c(SCC(=O)NCC2CCCO2)nc2c([nH]c3ccccc32)c1=O (configuration not stated),-23,1,-82*,0,-1
COc1cc(OC)c2c(C)c(CC(=O)Nc3ccc(CCO)cc3)c(=O)oc2c1,.,.,.,.,0

# Source: PubChem
